In ChEMBL document CHEMBL4513216, “Probing the Open Global Health Chemical Diversity Library for Multistage-Active Starting Points for Next-Generation Antimalarials” (ACS Infect Dis, 2020):
In all, about 65,000 compounds went through this assay and about 2,100 (3.2%) showed an effect of 50% or more. The median lay at about -52%. This excerpt belongs to a sample that is enriched for strong results.

system: Plasmodium falciparum; experiment: Screen against P. falciparum Asexual Blood Stage (ABS), at 5uM; type: functional, Dd2; conditions: tested at 5 uM

Structure (SMILES) | INHIBITION [%]
Cc1cc(NC(=O)CN2CCCC2c2noc(C)n2)n(C(C)(C)C)n1 (stereo not given) | -108
Cc1cccc(C(C(=O)N2CC(Oc3ccccc3F)C2)N(C)C)c1 (stereo not given) | 2.84
CN(C)c1nc(N)nc(CN2CCC(c3nc4ccccc4o3)CC2)n1 | 7.31
CCc1nccn1-c1nccnc1C1CCN(C(=O)COC)CC1 | -25.8
CC(NC1CCN(CCS(C)(=O)=O)CC1)c1cnn(C(C)C)c1 (stereo not given) | -83.1
CNC(=O)c1cccnc1N1CCC(Oc2ccc(F)cc2)CC1 | -88.2
C=Cn1ncc(CN2C[C@@H]3C[C@@H](O)CN3C[C@@H]2Cc2ccccc2)c1C | -7.65
COCC(=O)N1CCC(c2nc3ccc(-c4ccncc4)cn3n2)CC1 | -48.7
O=C1Nc2ccccc2CN(CC=Cc2ccccc2)C12CCNC2 (stereo not given) | 60.2
OCCN1CCN(Cc2cnc3c(-c4ccccc4)cnn3c2)CC1 | 20.3
c1cncc(COc2ccccc2CNC2CCc3ncnn3C2)c1 (stereo not given) | -137
CN1CCc2c1nc1c(c2N)CCC1 | -64.6
c1cc(-c2nc3c(c(NCCc4c[nH]cn4)n2)CCNCC3)ccn1 | -225
CCC(CO)NCc1ccc(-c2ccccc2F)o1 (stereo not given) | -35.5
Cc1ccc(C(=O)NCc2cc(F)ccc2N2CCCN(C)CC2)o1 | 34.9
CCc1noc(CN2CCN(CCO)CC2)n1 | -176
O=C(CCN1C(=O)CCC1=O)Nc1ccc(OCC(F)(F)F)nc1 | -54.8
CC(=O)N1CCCC(c2ccccn2)C1 (stereo not given) | -11.9
Cc1ccc(C(=O)N2CCC(Oc3ccc(C)c(C)c3)CC2)c(=O)[nH]1 | -19.9
O[C@H]1CCN(CC2CC2)[C@H]1Cc1ccncc1 | -6.99
CCc1nnc2n1CCN(Cc1ccc3c(c1)OCCO3)C2 | -83
CN(C)C(=O)c1ccc(C2CCCN2C(=O)c2cccc3c2OCC3)s1 (stereo not given) | -53.8
COc1ccc(C[C@H]2CN(c3cc(OC)ncn3)CC[C@@H]2OC)cc1 | -0.505
CNc1nc(N2CCN(Cc3ccsc3)C(CCO)C2)nc2c1CCC2 (stereo not given) | 55.7

Structure (SMILES) | INHIBITION [%]
CN(C)C(=O)c1ccc2c(c1)nc(N1CC[C@H](O)C1)n2C | -58.1
Cc1ccc(CN(Cc2ccccn2)C2CC(C)(C)NC(C)(C)C2)s1 | 69.8
COC(=O)c1ccc(S(=O)(=O)NCc2cccnc2N(C)C)cc1 | -8.55
O=C(C1CCCC1)N1CCOC(c2nc(-c3ncccn3)no2)C1 (stereo not given) | -66.9
CC(C)c1ccc(O)c(C(=O)NCc2cc[nH]n2)c1 | -97.2
COCCN(C)C[C@@H]1CN(C(=O)c2ccc(=O)n(C)c2)C[C@@H]1CO | -237
CCn1nc2c(cc1=O)CN(c1ncnc3ccsc13)CC2 | 17.6
CNC(=O)c1nc(CN2CCOC(CCCC(C)C)C2)no1 (stereo not given) | -32
CC(=O)N1CCCC1c1nnn2cc(-c3ccncc3)ccc12 (stereo not given) | -69.2
Cc1c(Cc2ccccc2)c(O)nc2nc(N3CCOCC3)nn12 | -56.2
CCN(CC)CCn1cnc(-c2ccccc2)c1-c1cnn(CC)c1 | 20.8
CN(C)C1CC2(CCN(C(=O)NC3CC3)CC2)c2ccccc21 (stereo not given) | -42.2
COc1ccccc1CNC(=O)COc1c(C)n(C)ccc1=O | -82.3
COc1ccc(NC2(C(=O)N3CCn4cncc4C3)CCCC2)cc1 | -27.6
Cn1cc(NC(=O)N2CCC2c2ccccc2)ccc1=O (stereo not given) | 54.8
FC1(F)CCN(c2ccccc2)CC12CCN(c1ncccn1)C2 (stereo not given) | -145
O=C(NCCn1ccnc1)N1CCCC1c1ccncc1 (stereo not given) | -10
CCCn1ncc(CN(CCN(C)C)Cc2ccsc2)c1C | 54.5
CCC(N)c1ccccc1OCC(=O)N1CCCC1 (stereo not given) | 52.5
Cc1nc(-n2cnnc2)ccc1-c1cccc2c1CCNC2 | 68.7
COCCN1CCN(CC(C)(O)c2cccc(C(F)(F)F)c2)CC1 (stereo not given) | 20.5
OC1CCN(Cc2c(C3CCCNC3)[nH]c3ncccc23)CC1 (stereo not given) | -65.3
O=C(CO)N1CCC(c2cncc(-c3cccc(Cl)c3)n2)CC1 | -122
CCCc1cc(N2CCC(NCC3(O)CCN(C)CC3)CC2)nc(C)n1 | 51.2

Structure (SMILES) | INHIBITION [%]
Cc1cccc2c(CCNC(=O)NCC[S+](C)[O-])c[nH]c12 (stereo not given) | -103
Cc1oc(C)c(C(=O)NCc2cccnc2N(C)C)c1C | -69.8
CC(=O)c1ccc(OCC(=O)NS(=O)(=O)c2ccc(C)s2)cc1 | -93.5
O=C(CCc1ccccc1)NCC1CCN(Cc2ccsc2)CC1 | 19.8
CS(=O)(=O)N1Cc2cnn(CC3CC3)c2C(COCC2CC2)C1 (stereo not given) | -13.5
O=C1CC2(CCNCC2)C(=O)N1Cc1ccc(F)cc1 | -53.4
Cc1cc(Cl)ccc1C(=O)N1C[C@H](C2CC2)[C@@H](N)C1 | 61
Fc1ccc(NC2CCCN(Cc3ccncc3)C2)cc1 (stereo not given) | -65.4
CC(C)CO[C@H]1CN(S(=O)(=O)c2cn(C)cn2)[C@@H]2CCCO[C@H]12 | -26.7
CN1CCO[C@@H]2CN(S(=O)(=O)c3ccccc3)C[C@@H]2C1 | -17.9
Cc1noc(C)c1CN1CCC(c2nc3cc(Cl)ccc3o2)CC1 | 58.5
O=C1CC(c2ccccc2)c2cnn(C3CCCC3)c2N1 (stereo not given) | -173
Cn1ccnc1CN1CCN(CC2CC2)[C@@H]2CS(=O)(=O)C[C@@H]21 | -222
CN(Cc1ccc(N(C)C)cc1)C(=O)c1cc2c([nH]c1=O)CCCC2=O | 50.8
CCCC1(CNCc2ncc[nH]2)CCC1 | 26.4
Cc1ccc(NC2CCN(C(=O)c3sccc3C3CC3)CC2)nn1 | -28.9
Cc1nc(CNCC2CN(C)CCO2)cs1 (stereo not given) | -102
CC(=O)N1CCc2[nH]nc(C(=O)N3CCOCC3)c2C1 | -75.4
O[C@@H]1C[C@H]2CN(Cc3ccccc3Cl)[C@H](Cc3ccccc3)CN2C1 | 56.3
Cc1cc2ccccc2n1CCC(=O)NCc1ncc[nH]1 | -0.748
CN1CCN(CCNC(=O)C(OC2CCCC2)c2ccccc2)CC1 (stereo not given) | 39.2
CCCc1cncnc1N1CCC2(CCC(=O)N(CCCO)C2)CC1 | -6.89
